Test results: PubChem BioAssay (Tox21)
Results filed as inconclusive are left out. The source holds several records for some structures; these can differ, active in one and inactive in another. Calls of active or inactive are those of the source. Unless noted, the call rests on the fitted dose curve; in most records, active means well fitted curve in the direction sought with a large enough effect in the repeat runs; inconclusive means weak or mixed curves; inactive means no such curve, though single readings can be large; an effect the other way counts as inactive or inconclusive.

What was measured:
[1] = target: Thyrotropin receptor (Homo sapiens) (UniProt P16473); experiment: qHTS assay to identify small molecule antagonists of the thyroid stimulating hormone receptor (TSHR) signaling pathway (AID 1259385; calls by dose curve; further: nearly all actives have a fitted effect of over 20% in size; further: potency means the concentration at half of the fitted maximal effect)
Sequence of Thyrotropin receptor (Homo sapiens) (P16473 whole entry, looked up): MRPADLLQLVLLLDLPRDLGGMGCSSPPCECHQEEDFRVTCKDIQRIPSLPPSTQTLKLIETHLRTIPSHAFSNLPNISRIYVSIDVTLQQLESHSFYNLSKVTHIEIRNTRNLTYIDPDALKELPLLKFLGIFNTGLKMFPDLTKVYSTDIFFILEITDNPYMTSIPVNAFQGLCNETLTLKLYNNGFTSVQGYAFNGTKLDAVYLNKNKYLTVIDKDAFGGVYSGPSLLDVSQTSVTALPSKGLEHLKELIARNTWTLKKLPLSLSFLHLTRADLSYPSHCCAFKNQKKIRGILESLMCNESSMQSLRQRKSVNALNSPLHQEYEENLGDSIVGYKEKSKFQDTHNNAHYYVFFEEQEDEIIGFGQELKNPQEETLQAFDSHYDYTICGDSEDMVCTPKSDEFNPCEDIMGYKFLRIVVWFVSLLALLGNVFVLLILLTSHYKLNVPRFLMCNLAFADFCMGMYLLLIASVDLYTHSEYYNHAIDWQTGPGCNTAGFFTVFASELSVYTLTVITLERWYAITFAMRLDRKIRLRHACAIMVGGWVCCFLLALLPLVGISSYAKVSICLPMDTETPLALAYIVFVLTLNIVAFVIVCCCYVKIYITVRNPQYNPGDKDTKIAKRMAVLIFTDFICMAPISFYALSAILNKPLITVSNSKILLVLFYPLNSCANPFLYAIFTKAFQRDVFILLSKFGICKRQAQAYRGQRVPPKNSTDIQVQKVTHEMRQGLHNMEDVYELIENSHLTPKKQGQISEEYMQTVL
Summary of the method: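 Antagonist mode: compound-treated TSHR-expressing HEK293 cells were stimulated with 1.5 ng/mL TSH (final) in presence of Ro20-1724 for 30 min at RT. HTRF cAMP detection after 1 h; each compound tested at 15 concentrations, triplicate.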

[2] = qHTS assay to identify small molecule agonists of the estrogen receptor alpha (ER-alpha) signaling pathway in the presence of an antagonist - cell viability counter screen (AID 1259386);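 further: series mostly up to about 92 µM; cells exposed to compounds for 22 h at 37 °C before the viability read; nearly all actives have a fitted effect of over 30% in size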
Summary of the method: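 ICI-182,780 at 10.0nM final accompanies the compound titration (15 concentrations, 22hr, 37C) on VM7Luc4E2 cells. The CellTiter-Fluor fluorescence readout runs in the same wells as the luciferase assay.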

[3] = target: Progesterone receptor (Homo sapiens) (UniProt P06401); experiment: qHTS assay to identify small molecule antagonists of the progesterone receptor (PR) signaling pathway (AID 1346795; active means well fitted inhibition curve with a large enough effect in the signal ratio in the repeat runs, not every such curve was filed as active; the % refers to the signal ratio)
Sequence of Progesterone receptor (Homo sapiens) (P06401 whole entry, looked up): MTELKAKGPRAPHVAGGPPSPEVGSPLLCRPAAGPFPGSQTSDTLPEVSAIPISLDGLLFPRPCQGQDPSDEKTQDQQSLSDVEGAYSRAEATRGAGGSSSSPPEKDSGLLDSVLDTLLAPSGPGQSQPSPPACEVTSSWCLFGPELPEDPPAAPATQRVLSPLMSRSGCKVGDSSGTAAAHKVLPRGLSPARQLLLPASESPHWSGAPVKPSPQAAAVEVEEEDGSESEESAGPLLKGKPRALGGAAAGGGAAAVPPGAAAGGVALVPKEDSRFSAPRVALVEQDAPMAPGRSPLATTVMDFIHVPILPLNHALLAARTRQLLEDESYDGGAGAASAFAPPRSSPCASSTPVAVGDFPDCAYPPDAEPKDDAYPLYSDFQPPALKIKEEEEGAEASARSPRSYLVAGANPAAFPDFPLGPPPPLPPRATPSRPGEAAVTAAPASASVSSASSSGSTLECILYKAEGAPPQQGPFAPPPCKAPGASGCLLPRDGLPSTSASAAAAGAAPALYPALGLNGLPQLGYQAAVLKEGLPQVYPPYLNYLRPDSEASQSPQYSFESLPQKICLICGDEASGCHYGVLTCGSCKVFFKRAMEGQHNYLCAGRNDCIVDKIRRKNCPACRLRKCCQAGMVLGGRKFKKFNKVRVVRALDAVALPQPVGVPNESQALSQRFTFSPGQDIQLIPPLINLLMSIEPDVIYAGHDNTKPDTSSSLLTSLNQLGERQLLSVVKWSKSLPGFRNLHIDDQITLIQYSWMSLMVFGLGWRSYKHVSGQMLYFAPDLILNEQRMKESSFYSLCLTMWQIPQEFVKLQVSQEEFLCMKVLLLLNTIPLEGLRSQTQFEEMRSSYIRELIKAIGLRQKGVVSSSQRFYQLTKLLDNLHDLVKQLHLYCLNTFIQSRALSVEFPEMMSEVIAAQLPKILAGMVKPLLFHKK
Summary of the method: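 PR-UAS-bla HEK293T cells with beta-lactamase reporter under UAS control, in 2% charcoal-stripped FBS, treated with compounds plus 1 nM promegestone (R5020, final) for 16 hr at 37C. Read-out: FRET beta-lactamase substrate fluorescence after 2 hr at room temperature.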

[4] = qHTS assay to identify small molecule antagonists of the progesterone receptor (PR) signaling pathway - cell viability counter screen (AID 1346798); further: series mostly up to about 92 µM; nearly all actives have a fitted effect of over 50% in size
Summary of the method: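 PR-UAS-bla HEK293T cells, 3,000/well in 2% charcoal-stripped FBS medium, dosed with compounds plus R5020 agonist and incubated 16 h at 37C. Viability then measured in the same wells by CellTiter-Glo luminescence after 30 min at RT.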

[5] = qHTS assay to identify small molecule agonists of the progesterone receptor (PR) signaling pathway - cell viability counter screen (AID 1346799; calls by dose curve; further: nearly all actives have a fitted effect of over 45% in size)
Summary of the method: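 Counter screen in the PR-UAS-bla HEK293T wells (2% charcoal-stripped FBS, 16 h compound exposure at 37 C) after the bla read. CellTiter-Glo added, 30 min at room temperature, luminescence read as cell viability.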

[6] = qHTS assay to identify small molecule antagonists of the TGF-beta/Smad signaling pathway - cell viability counter screen (AID 1346824); further: nearly all actives have a fitted effect of over 50% in size; further: potency means the concentration at half of the fitted maximal effect
Summary of the method: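 Cytotoxicity counter-screen run in the same wells as the beta-lactamase Smad reporter read: CellTiter-Glo luminescence after 30 min at room temperature. HEK 293T SBE-bla cells had 5 hr compound exposure at 37 C with TGF-beta1 (0.25 ng/mL stock).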

[7] = qHTS assay to identify small molecule agonists of the TGF-beta/Smad signaling pathway - cell viability counter screen (AID 1346829); further: top concentration of the series differs between compounds; nearly all actives have a fitted effect of over 45% in size
Summary of the method: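 Same-well cytotoxicity: CellTiter-Glo added after the 2 hr room-temperature beta-lactamase substrate step, luminescence measured 30 min later; cells had 5 hr of compound at 37 C.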

[8] = qHTS assay to identify small molecule agonists of the TGF-beta/Smad signaling pathway (AID 1346859; active means well fitted activation curve with a large enough effect in the signal ratio in the repeat runs, not every such curve was filed as active; the % refers to the signal ratio; further: series mostly up to about 77 µM)
Summary of the method: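 SBE-bla HEK293T cells plated overnight, then compound exposure for 5 h at 37 C. Beta-lactamase reporter read with LiveBLAzer B/G FRET substrate after 2 h at room temperature, fluorescence at 405 nm excitation, 460/530 nm emission.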

[9] = target: Thyrotropin-releasing hormone receptor (Homo sapiens) (UniProt P34981); experiment: qHTS assay to identify small molecule antagonists of the thyrotropin-releasing hormone receptor (TRHR) signaling pathway (AID 1346877; active means well fitted inhibition curve with a large enough effect in the repeat runs, not every such curve was filed as active; further: series mostly up to about 51 µM)
Sequence of Thyrotropin-releasing hormone receptor (Homo sapiens) (P34981 whole entry, looked up): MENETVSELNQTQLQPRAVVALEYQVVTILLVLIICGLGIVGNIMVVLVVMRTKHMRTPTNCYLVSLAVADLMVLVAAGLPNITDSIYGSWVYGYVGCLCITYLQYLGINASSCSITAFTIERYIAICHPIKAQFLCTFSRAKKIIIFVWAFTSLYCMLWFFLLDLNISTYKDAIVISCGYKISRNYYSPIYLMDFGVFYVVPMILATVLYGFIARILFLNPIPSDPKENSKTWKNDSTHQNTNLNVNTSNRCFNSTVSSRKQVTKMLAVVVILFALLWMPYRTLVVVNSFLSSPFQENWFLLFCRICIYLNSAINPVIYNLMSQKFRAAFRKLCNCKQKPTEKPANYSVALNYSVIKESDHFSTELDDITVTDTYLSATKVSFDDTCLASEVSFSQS
Summary of the method: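 Screening used HEK293 cells engineered with TRHR, with a brief 5 min room-temperature compound exposure preceding addition of TRH to 1 nM. The read-out was kinetic calcium-dye fluorescence, concentration-response from 15 doses in triplicate.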

[10] = target: Thyrotropin-releasing hormone receptor (Homo sapiens) (UniProt P34981); experiment: qHTS assay to identify small molecule agonists of the thyrotropin-releasing hormone receptor (TRHR) signaling pathway (AID 1346891; calls by dose curve; further: series mostly up to about 58 µM)
Summary of the method: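 HEK293 cells expressing TRHR plated 18 h at 37 C/5% CO2, calcium dye-loaded 2 h at 37 C, then compound added (agonist mode); kinetic calcium fluorescence read 3 min at 1 s intervals; 15 concentrations in triplicate.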

[11] = Human pregnane X receptor (PXR) small molecule agonists, qHTS cell viability counter screen (AID 1346977); further: nearly all actives have a fitted effect of over 50% in size
Summary of the method: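 PXR-Luc HepG2 cells (2,000/well, 5% charcoal-stripped FBS) preincubated 5 hr, then exposed to compounds 24 hr at 37 C. Viability read in the same wells by CellTiter-Fluor fluorescence, reagent added at 23 hr, 1 hr incubation.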

[12] = Caspase-3/7 induction in HepG2 cells by small molecules, qHTS assay (AID 1346978); further: nearly all actives have a fitted effect of over 15% in size
Summary of the method: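 Caspase-3/7 induction was measured by Caspase-Glo 3/7 luminescence (30 min, room temperature) after a 17 hr compound exposure of wild-type HepG2 cells seeded at 2,000 per well and pre-incubated 5 hr.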

[13] = Caspase-3/7 induction in CHO-K1 cells by small molecules, qHTS cell viability counter screen (AID 1346979); further: nearly all actives have a fitted effect of over 35% in size
Summary of the method: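 Wild-type CHO-K1 cells (1,500/well) treated with compound after 5 h plating; after 16 h at 37C, viability read as CellTiter-Fluor fluorescence following 1 h reagent incubation, in the same wells as the caspase read.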

[14] = Caspase-3/7 induction in CHO-K1 cells by small molecules, qHTS assay (AID 1346980); further: nearly all actives have a fitted effect of over 15% in size
Summary of the method: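 Luminescent Caspase-Glo 3/7 read (30min, room temperature) quantified apoptosis induction. Cells were wild-type CHO-K1, treated with compound for 17hr at 37 C and 5% CO2.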

[15] = Caspase-3/7 induction in HepG2 cells by small molecules, qHTS cell viability counter screen (AID 1346981); further: series mostly up to about 92 µM; nearly all actives have a fitted effect of over 30% in size
Summary of the method: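 Multiplexed with the caspase-3/7 assay: HepG2 cells, 16 hr compound treatment, CellTiter-Fluor viability detection by fluorescence.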

[16] = target: Nuclear receptor subfamily 1 group I member 2 (Homo sapiens) (UniProt O75469); experiment: Human pregnane X receptor (PXR) small molecule agonists, qHTS assay (AID 1346982); further: nearly all actives have a fitted effect of over 35% in size; further: potency means the concentration at half of the fitted maximal effect
Sequence of Nuclear receptor subfamily 1 group I member 2 (Homo sapiens) (O75469 whole entry, looked up): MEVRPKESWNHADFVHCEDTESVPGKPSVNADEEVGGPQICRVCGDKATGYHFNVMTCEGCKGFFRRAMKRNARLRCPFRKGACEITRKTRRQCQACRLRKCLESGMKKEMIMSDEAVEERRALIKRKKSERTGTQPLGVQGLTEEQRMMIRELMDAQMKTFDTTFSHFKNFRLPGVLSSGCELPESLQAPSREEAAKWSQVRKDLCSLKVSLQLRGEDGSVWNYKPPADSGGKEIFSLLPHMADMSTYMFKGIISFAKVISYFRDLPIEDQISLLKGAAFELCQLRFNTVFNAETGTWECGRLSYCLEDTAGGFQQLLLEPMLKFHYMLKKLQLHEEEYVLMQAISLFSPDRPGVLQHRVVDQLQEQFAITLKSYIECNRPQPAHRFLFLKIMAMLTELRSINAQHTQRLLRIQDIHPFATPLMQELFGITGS
Summary of the method: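 We seeded PXR-Luc HepG2 cells in assay medium containing 5% charcoal-stripped FBS, added compounds 5 hr later, incubated 24 hr, and read luminescence with ONE-Glo reagent.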

[17] = target: Nuclear receptor subfamily 1 group I member 2 (Homo sapiens) (UniProt O75469); experiment: CYP3A4 induction through human pregnane X receptor (PXR) by small molecules, qHTS assay (AID 1346984); further: nearly all actives have a fitted effect of over 40% in size
Summary of the method: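 qHTS, concentration-response format: HepG2 DPX-2 line, PXR/CYP3A4-luc. Exposure 24 h, 37C. Substrate Luciferin-IPA 3uM final, 3 h. Detection One-Glo, 30 min RT.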

[18] = target: Nuclear receptor subfamily 1 group I member 2 (Homo sapiens) (UniProt O75469); experiment: Human pregnane X receptor (PXR) activation by small molecules, qHTS assay (AID 1346985); further: nearly all actives have a fitted effect of over 40% in size
Summary of the method: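 DPX-2 cells (HepG2 co-transfected with a PXR response element and a CYP3A4-promoter luciferase construct) were seeded at 2,000 per well, rested 5 hr at 37C, then exposed to DMSO-dissolved compounds for 24 hr. Activation was read as luciferase luminescence.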

[19] = target: Progesterone receptor (Homo sapiens) (UniProt P06401); experiment: qHTS assay to identify small molecule agonists of the progesterone receptor (PR) signaling pathway (AID 1346784; calls by dose curve; further: nearly all actives have a fitted effect of over 30% in size)
Summary of the method: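 PR-UAS-bla HEK 293T cells (beta-lactamase reporter under UAS) in 2% charcoal-stripped FBS, dosed with 23 nL compound after 6 hr, incubated 16hr at 37C. LiveBLAzer B/G FRET substrate added, fluorescence read after 2 hours.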

[20] = target: Nuclear receptor subfamily 1 group I member 2 (Rattus norvegicus) (UniProt Q9R1A7); experiment: Rat pregnane X receptor (rPXR) activation by small molecules, qHTS assay (AID 1346983); settings: rPXR luciferase reporter cells, One-Glo luminescence, 24 h; stronger effect = higher value; further: nearly all actives have a fitted effect of over 20% in size
Sequence of Nuclear receptor subfamily 1 group I member 2 (Rattus norvegicus) (Q9R1A7 whole entry, looked up): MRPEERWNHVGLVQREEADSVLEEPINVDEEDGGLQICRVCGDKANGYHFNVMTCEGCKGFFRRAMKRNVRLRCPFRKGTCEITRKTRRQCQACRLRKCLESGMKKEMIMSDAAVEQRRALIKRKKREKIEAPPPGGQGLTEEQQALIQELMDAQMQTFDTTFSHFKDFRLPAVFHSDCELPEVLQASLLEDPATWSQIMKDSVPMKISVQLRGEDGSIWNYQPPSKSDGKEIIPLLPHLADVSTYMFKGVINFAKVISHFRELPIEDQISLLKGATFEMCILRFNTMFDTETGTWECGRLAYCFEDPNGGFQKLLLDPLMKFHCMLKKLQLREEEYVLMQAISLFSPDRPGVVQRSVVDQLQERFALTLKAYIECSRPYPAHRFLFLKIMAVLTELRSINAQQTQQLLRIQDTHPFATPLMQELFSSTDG
Summary of the method: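 Luminescent readout (One-Glo luciferase, 30 min room temperature) followed 24 hr compound treatment at 37 C of rPXR cells plated 2,000 per well and preincubated 5hr; qHTS format with compounds delivered in DMSO.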
On the % scale 0 is the no-effect control and ±100 the full control effect.

Nc1nc2c(ncn2COC(CO)CO)c(=O)[nH]1
inactive: Potency [1] | Potency [2] | Potency [3] | Potency [4] | Potency [5] | Potency [6] | outcome [7] | outcome [8] | outcome [9] | outcome [10] | Potency [11] | Potency [12] | Potency [13] | outcome [14] | Potency [15] | Potency [16] | Potency [17] | Potency [18]

O=S(O)CO
inactive: Potency [1] | Potency [2] | Potency [19] | Potency [4] | Potency [5] | Potency [6] | outcome [7] | outcome [8] | outcome [9] | outcome [10] | Potency [11] | Potency [12] | Potency [13] | Potency [15] | Potency [16]

CCc1nccnc1CC
inactive: activity change, negative = inhibition [1] 0.0688% [at 19 µM] | activity change, negative = cytotoxicity [2] 1.02% [at 19 µM] | activation [19] 0.626% [at 19 µM] | Potency [4] | activity change, negative = cytotoxicity [5] -10.8% [at 19 µM] | viability change, negative = cytotoxic [6] 4.47% [at 15.8 µM] | activation [8] 1.18% [at 15.8 µM] | activity, negative = inhibition [9] 3.49% [at 10.5 µM] | activation [10] 0.11% [at 11.8 µM] | activity change, negative = cytotoxicity [11] -1.38% [at 19 µM] | caspase activation [12] 0.2% [at 19 µM] | Potency [13] | caspase-3/7 activation [14] -0.427% [at 19 µM] | activity change, negative = cytotoxicity [15] -4.23% [at 19 µM] | activation [16] -0.742% [at 19 µM]

CC1=CC(C)C(C=O)CC1 (stereo not given)
active: Potency [6] 4.9 µM
inactive: Potency [1] | Potency [2] | Potency [19] | Potency [5] | outcome [8] | outcome [9] | outcome [10] | Potency [11] | Potency [12] | Potency [13] | outcome [14] | Potency [15] | Potency [16]

CCCCCCOC(=O)CCCCC(=O)OCCCCCC
inactive: Potency [1] | Potency [2] | Potency [3] | Potency [4] | Potency [5] | Potency [6] | outcome [7] | outcome [8] | outcome [9] | outcome [10] | Potency [11] | Potency [12] | Potency [13] | outcome [14] | Potency [15] | Potency [16]

CC(=O)OC/C=C(\C)CC/C=C(\C)CCC=C(C)C
inactive: Potency [1] | Potency [2] | Potency [19] | Potency [4] | Potency [5] | Potency [6] | outcome [7] | outcome [8] | outcome [9] | Potency [11] | Potency [12] | Potency [13] | outcome [14] | Potency [15]
61.1 µM (active) and inactive: Potency [16]

Cc1ccc(C#N)cc1
inactive: Potency [1] | Potency [2] | Potency [3] | Potency [4] | Potency [5] | Potency [6] | outcome [7] | outcome [8] | outcome [9] | outcome [10] | Potency [11] | Potency [12] | Potency [13] | Potency [15] | Potency [16]

CC1(C)CO[C@@H](CC(=O)O)CN1
inactive: Potency [1] | Potency [2] | Potency [19] | Potency [4] | Potency [5] | Potency [6] | outcome [7] | outcome [8] | outcome [9] | outcome [10] | Potency [11] | Potency [12] | Potency [13] | Potency [15] | Potency [16] | Potency [17] | Potency [18]

CCCCOCCOCCOCc1cc2c(cc1CCC)OCO2
active: Potency [1] 23.7 µM
inactive: Potency [2] | Potency [19] | Potency [4] | Potency [5] | Potency [6] | outcome [7] | outcome [8] | outcome [9] | Potency [11] | Potency [12] | Potency [13] | outcome [14] | Potency [15] | max activation [20] -0.229%

CC(=O)OCC(CCn1cnc2cnc(N)nc21)COC(C)=O
inactive: Potency [1] | Potency [2] | Potency [19] | Potency [5] | Potency [6] | outcome [7] | outcome [8] | outcome [9] | outcome [10] | Potency [11] | Potency [12] | Potency [13] | Potency [15] | Potency [16] | Potency [17] | Potency [18]

CCCN(CCC)CCc1cccc2c1CC(=O)N2
inactive: Potency [1] | Potency [2] | Potency [3] | Potency [4] | Potency [5] | Potency [6] | outcome [7] | outcome [8] | outcome [9] | outcome [10] | Potency [11] | Potency [12] | Potency [13] | outcome [14] | Potency [15] | Potency [16]

COC(=O)[C@@H](N)Cc1ccc(O)c(O)c1
inactive: Potency [1] | Potency [2] | Potency [19] | Potency [4] | Potency [5] | Potency [6] | outcome [7] | outcome [8] | outcome [9] | Potency [11] | Potency [12] | Potency [13] | outcome [14] | Potency [15] | Potency [16] | max activation [20] -6.8% | Potency [17] | Potency [18]

CCN(CC)CCNC(=O)c1cc(S(C)(=O)=O)ccc1OC
inactive: Potency [1] | Potency [2] | Potency [19] | Potency [4] | Potency [5] | Potency [6] | outcome [7] | outcome [8] | outcome [9] | outcome [10] | Potency [11] | Potency [12] | outcome [14] | Potency [15] | Potency [16] | Potency [17] | Potency [18]

COC(=O)c1c(Cl)c(Cl)c(C(=O)OC)c(Cl)c1Cl
inactive: Potency [1] | Potency [2] | Potency [19] | Potency [4] | Potency [5] | Potency [6] | outcome [8] | Potency [11] | Potency [12] | Potency [13] | outcome [14] | Potency [15]
active: Potency [16] 21.7 µM
